Consider 3 compounds from PubChem BioAssay (EPA / NIEHS).

Several values for one entry are separate records, joined by “and”; a condition that tells them apart may be missing. Equal values may be shown once. Records with an inconclusive call do not appear. The source holds several records for some structures; these can differ, active in one and inactive in another. Activity calls are given as the source filed them. Rule for the calls, unless noted: active = hit-call score of the fitted dose curve at least 0.9, where 1 is the maximum; inconclusive = response in the unintended direction; inactive = score below 0.9.

For orientation: AC50 means the midpoint of the concentration-response curve, whichever way the signal moves.

Read-out in assay [1]: solute carrier (SLCO1B1), SLCO1B1 (gene 10599)
The experiment in a line: LTEA_HepaRG_SLCO1B1: Life Technologies and Expression Analysis (LTEA) Assay for solute carrier (SLCO1B1) using HepaRG (AID 2283530; active = hit-call score of the fitted dose curve at least 0.9, where 1 is the maximum; inactive = score below 0.9). The note with it: mRNA level, 48 h; actives raise or lower the signal. In outline:
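Differentiated human HepaRG cells, plated 48 h, switched to serum-free induction medium and exposed in duplicate for 48 h to 8 half-log concentrations (top 100 uM) in 0.5% DMSO. SLCO1B1 mRNA by TaqMan qRT-PCR, normalized to ACTB/GAPDH/POLR2A.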

Read-out in assay [2]: sulfotransferase 2A1 (SULT2A1), SULT2A1 (gene 6822)
The assay can be described thus: LTEA_HepaRG_SULT2A1: Life Technologies and Expression Analysis (LTEA) Assay for sulfotransferase 2A1 (SULT2A1) using HepaRG (AID 2283531; active = hit-call score of the fitted dose curve at least 0.9, where 1 is the maximum; inactive = score below 0.9). The note with it: mRNA level, 48 h; actives raise or lower the signal. In outline: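 Differentiated human HepaRG cells in serum-free induction medium were exposed for 48 h to eight half-log concentrations (top 100 uM, 0.5% DMSO). SULT2A1 mRNA was measured by qRT-PCR, normalized to ACTB, GAPDH and POLR2A, and fitted bidirectionally against DMSO.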

Read-out in assay [3]: Transforming Growth Factor (TGFA), TGFA (gene 7039)
The assay can be described thus: LTEA_HepaRG_TGFA: Life Technologies and Expression Analysis (LTEA) Assay for Transforming Growth Factor (TGFA) using HepaRG (AID 2283532; active = hit-call score of the fitted dose curve at least 0.9, where 1 is the maximum; inactive = score below 0.9). As to conditions: mRNA level, 48 h; actives raise or lower the signal. Put shortly: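 Differentiated HepaRG cells exposed 48 hours in serum-free induction medium, 0.5% DMSO vehicle, 8-point half-log series from 100 uM, in duplicate. TGFA mRNA by TaqMan qRT-PCR, normalised to ACTB, GAPDH, POLR2A; bidirectional fit versus DMSO.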

Read-out in assay [4]: Transforming Growth Factor (TGFB1), TGFB1 (gene 7040)
The experiment in a line: LTEA_HepaRG_TGFB1: Life Technologies and Expression Analysis (LTEA) Assay for Transforming Growth Factor (TGFB1) Transporter using HepaRG (AID 2283533; active = hit-call score of the fitted dose curve at least 0.9, where 1 is the maximum; inactive = score below 0.9). As to conditions: mRNA level, 48 h; actives raise or lower the signal. In outline:
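Differentiated human HepaRG cells in serum-free induction medium were exposed in duplicate for 48 h to eight concentrations (top 100 uM, half-log steps, 0.5% DMSO). TGFB1 mRNA was quantified by qRT-PCR, normalized to ACTB, GAPDH, POLR2A, and fitted bidirectionally against DMSO.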

Read-out in a further assay: TIMP1, TIMP1 (gene 7076)
The experiment in a line: LTEA_HepaRG_TIMP1: Life Technologies and Expression Analysis (LTEA) Assay for TIMP1 using HepaRG (AID 2283534; active = hit-call score of the fitted dose curve at least 0.9, where 1 is the maximum; inactive = score below 0.9). As to conditions: mRNA level, 48 h; actives raise or lower the signal. Put shortly: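 Differentiated human HepaRG cells in serum-free induction medium were exposed 48 h to chemicals (8 half-log concentrations, top 100 uM, 0.5% DMSO). TIMP1 mRNA was quantified by TaqMan qRT-PCR, normalized to ACTB/GAPDH/POLR2A; bidirectional fit versus DMSO.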

Read-out in assay [5]: Tumor necrosis factor receptor 1 (TNFRSF1A), TNFRSF1A (gene 7132)
The assay can be described thus: LTEA_HepaRG_TNFRSF1A: Life Technologies and Expression Analysis (LTEA) Assay for Tumor necrosis factor receptor 1 (TNFRSF1A) using HepaRG (AID 2283535; active = hit-call score of the fitted dose curve at least 0.9, where 1 is the maximum; inactive = score below 0.9). As to conditions: mRNA level, 48 h; actives raise or lower the signal. In outline:
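Differentiated human HepaRG cells were exposed in duplicate for 48 h in serum-free induction medium to eight concentrations (top 100 uM, half-log steps, 0.5% DMSO). TNFRSF1A mRNA was quantified by qRT-PCR, normalized to ACTB, GAPDH and POLR2A, then fitted bidirectionally against DMSO.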

Read-out in assay [6]: Thyroid Hormone Responsive (THRSP), THRSP (gene 7069)
The assay can be described thus: LTEA_HepaRG_THRSP: Life Technologies and Expression Analysis (LTEA) Assay for Thyroid Hormone Responsive (THRSP) using HepaRG (AID 2283536; active = hit-call score of the fitted dose curve at least 0.9, where 1 is the maximum; inactive = score below 0.9). The note with it: mRNA level, 48 h; actives raise or lower the signal. In outline:
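Differentiated HepaRG cells treated 48 h in serum-free induction medium with 8 half-log concentrations up to 100 uM (0.5% DMSO), duplicates. THRSP mRNA by TaqMan qRT-PCR normalised to ACTB, GAPDH, POLR2A; bidirectional fit versus DMSO.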

Read-out in assay [7]: Cellular tumor antigen p53 (Homo sapiens) (UniProt P04637)
The assay can be described thus: LTEA_HepaRG_TP53: Life Technologies and Expression Analysis (LTEA) Assay for Tumor Protein P53 (TP53) using HepaRG (AID 2283537; active = hit-call score of the fitted dose curve at least 0.9, where 1 is the maximum; inactive = score below 0.9). As to conditions: mRNA level, 48 h; actives raise or lower the signal. In outline:
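Read-out is TP53 transcript level by microfluidic qRT-PCR, normalised to three housekeeping genes and fitted bidirectionally against DMSO. Human HepaRG cells received compounds for 48 h, highest concentration 100 uM.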

Read-out in assay [8]: UDP glucuronosyltransferase (UGT1A1), UGT1A1 (gene 54658)
The assay can be described thus: LTEA_HepaRG_UGT1A1: Life Technologies and Expression Analysis (LTEA) Assay for UDP glucuronosyltransferase (UGT1A1) using HepaRG (AID 2283538; active = hit-call score of the fitted dose curve at least 0.9, where 1 is the maximum; inactive = score below 0.9). As to conditions: mRNA level, 48 h; actives raise or lower the signal. In outline:
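HepaRG cells, 0.5% DMSO vehicle, 48 h exposure in serum-free induction medium to 8-point half-log series topping at 100 uM, in duplicate. UGT1A1 mRNA by Fluidigm qRT-PCR, normalized to ACTB/GAPDH/POLR2A; bidirectional fit versus DMSO.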

Read-out in assay [9]: UDP glucuronosyltransferase (UGT1A6), UGT1A6 (gene 54578)
The assay can be described thus: LTEA_HepaRG_UGT1A6: Life Technologies and Expression Analysis (LTEA) Assay for UDP glucuronosyltransferase (UGT1A6) using HepaRG (AID 2283539; active = hit-call score of the fitted dose curve at least 0.9, where 1 is the maximum; inactive = score below 0.9). As to conditions: mRNA level, 48 h; actives raise or lower the signal. In outline:
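Human HepaRG cells were dosed for 48 h in serum-free induction medium with 0.5% DMSO vehicle, eight-point half-log series from 100 uM, in duplicate. UGT1A6 mRNA was measured by qRT-PCR, normalized to ACTB, GAPDH, POLR2A, and fitted bidirectionally against DMSO.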

Read-out in assay [10]: X-box binding protein 1 (XBP1), XBP1 (gene 7494)
The assay can be described thus: LTEA_HepaRG_XBP1: Life Technologies and Expression Analysis (LTEA) Assay for X-box binding protein 1 (XBP1) using HepaRG (AID 2283540; active = hit-call score of the fitted dose curve at least 0.9, where 1 is the maximum; inactive = score below 0.9). The note with it: mRNA level, 48 h; actives raise or lower the signal. In outline: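 Differentiated human HepaRG cells in serum-free induction medium were exposed in duplicate for 48 h to eight half-log concentrations up to 100 uM in 0.5% DMSO. XBP1 mRNA was quantified by qRT-PCR, normalised to ACTB, GAPDH and POLR2A, with bidirectional fitting against DMSO.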

Assay [11] is described as follows: LTEA_HepaRG_LDH_cytotoxicity: Cytotoxicity Assessment in the Life Technologies and Expression Analysis (LTEA) Assay (AID 2283563).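 For AC50: LDH activity released into spent culture medium as a marker of cell death.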 Put shortly: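 Differentiated human HepaRG cells, plated 48 h beforehand, were switched to serum-free induction medium and exposed for 48 h to eight half-log concentrations (top 100 uM) in 0.5% DMSO. LDH was measured in spent medium; activity was fitted relative to DMSO vehicle.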

For assay [12], the target named is Cellular tumor antigen p53 (Homo sapiens) (UniProt P04637). The assay can be described thus: TOX21_p53_BLA_p2_ratio: Tox21 HCT-116 p53 Agonism Beta-lactamase Assay, Ratio, Phase 2 (AID 2283592). In outline: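 HCT116 cells carrying a p53-responsive beta-lactamase reporter were plated, incubated 5 h at 37C, then dosed with compounds in DMSO (217-fold dilution) for 16 h. CCF4-AM substrate was added for 2 h at room temperature; the 460/530 nm emission ratio gave gain-of-signal activity relative to DMSO.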

Assay [13] in a line: TOX21_p53_BLA_p3_viability: Viability Assessment in the Tox21 HCT-116 p53 Agonism Beta-lactamase Assay, Phase 3 (AID 2283593).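 Note: cells exposed to compound for 16 h before reading.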 In outline: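 HCT116 cells, 4000/well, dosed 5 h after plating by pin transfer (217-fold dilution from DMSO stock) and incubated 16 h at 37C, 5% CO2. Viability read as ATP luminescence with CellTiter-Glo after 30 min at room temperature.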
Assay [14] has as its target Cellular tumor antigen p53 (Homo sapiens) (UniProt P04637). The assay can be described thus: TOX21_p53_BLA_p3_ratio: Tox21 HCT-116 p53 Agonism Beta-lactamase Assay, Ratio, Phase 3 (AID 2283596). In outline:
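HCT116 p53-bla cells (4000/well) given compound in DMSO (217-fold dilution) after 5 h, incubated 16 h at 37C. CCF4-AM substrate 2 h at room temperature; 460/530 nm emission ratio, gain fitted against DMSO.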

Assay [15] is described as follows: TOX21_p53_BLA_p4_viability: Viability Assessment in the Tox21 HCT-116 p53 Agonism Beta-lactamase Assay, Phase 4 (AID 2283597).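 Note: hits lower the luminescence signal meaning cytotoxicity.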 In outline:
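HCT116 p53-bla cells (4000/well) rested 5 h at 37C, then received compounds in DMSO (217-fold dilution) for 16 h at 37C, 5% CO2. CellTiter-Glo was added after the CCF4-AM read, and luminescence was read after 30 min at room temperature.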

The target of assay [16] is Cellular tumor antigen p53 (Homo sapiens) (UniProt P04637). The assay can be described thus: TOX21_p53_BLA_p5_ratio: Tox21 HCT-116 p53 Agonism Beta-lactamase Assay, Ratio, Phase 5 (AID 2283599). In outline:
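HCT-116 p53-bla cells (4000/well) plated 5 h, dosed with compound (217-fold DMSO dilution) for 16 h at 37 C; CCF4-AM substrate 2 h at room temperature. Activity is the 460/530 nm emission ratio (405 nm excitation), fitted in gain-of-signal direction versus DMSO.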

Assay [17] has the same target. The assay can be described thus: TOX21_p53_BLA_p4_ratio: Tox21 HCT-116 p53 Agonism Beta-lactamase Assay, Ratio, Phase 4 (AID 2283601). In outline: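 HCT-116 p53 beta-lactamase reporter cells (4000/well) preincubated 5 h, then compound (217-fold dilution of DMSO stock) for 16 h at 37C. CCF4-AM substrate added 2 h at room temperature; 460/530 nm emission ratio fitted upward versus DMSO.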

A short description of assay [18]: ATG_XTT_Cytotoxicity: Cytotoxicity Assessment in the Attagene TRANS-FACTORIAL HepG2 Assay (AID 2283584). In outline:
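HepG2 human liver cells, transiently transfected with multiple GAL4-UAS reporter units, were dosed and read at 24 h by XTT as cell number. Loss of signal was fitted relative to DMSO negative control baseline.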

A short description of assay [19]: TOX21_p53_BLA_p5_viability: Viability Assessment in the Tox21 HCT-116 p53 Agonism Beta-lactamase Assay, Phase 5 (AID 2283600). Put shortly: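 Cells were plated at 4000/well, rested 5 h at 37C, then given compounds in DMSO (217-fold dilution) for 16 h at 37C, 5% CO2. Following the CCF4-AM beta-lactamase read, CellTiter-Glo was added and luminescence was read after 30 min at room temperature.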

Cellular tumor antigen p53 (Homo sapiens), sequence (P04637 whole entry, looked up): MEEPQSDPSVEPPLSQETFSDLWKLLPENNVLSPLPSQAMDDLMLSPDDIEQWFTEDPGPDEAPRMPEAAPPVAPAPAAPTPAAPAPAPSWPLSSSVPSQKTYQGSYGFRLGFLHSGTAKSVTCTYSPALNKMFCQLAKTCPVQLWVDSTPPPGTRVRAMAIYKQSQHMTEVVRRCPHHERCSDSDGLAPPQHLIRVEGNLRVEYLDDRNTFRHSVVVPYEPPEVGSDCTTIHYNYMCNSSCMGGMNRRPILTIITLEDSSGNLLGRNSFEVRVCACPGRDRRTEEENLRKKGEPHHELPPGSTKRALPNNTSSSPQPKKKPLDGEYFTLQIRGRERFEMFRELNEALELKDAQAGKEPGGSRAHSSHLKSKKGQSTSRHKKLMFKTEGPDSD

In the case of `CCC(C)(C)C(=O)OC1=C(c2ccc(Cl)cc2Cl)C(=O)OC12CCCCC2`, the outcome in assay [1] is “inactive”; in [2], “inactive”; in assay [3], “inactive”; in assay [4], “inactive”; with TIMP1, TIMP1 (gene 7076), “inactive”; in [5] it was “inactive”. Besides, the compound was classed as inactive in [6], in assay [7], in assay [8], in [9], in [10] and in assay [11]. The result in assay [12], in assay [15] and in [17] was inactive. Also, the half-maximal activity concentration (AC50) in [13] is 74.9 µM (active); in assay [14], 2.5 µM (active); in assay [16] it was 28.4 µM (active).
In the case of `ClC1C(Cl)C(Cl)C(Cl)C(Cl)C1Cl` (stereo unspecified), the outcome in assay [1] was “inactive”; in assay [2], “inactive”; in [3], “inactive”; in assay [4], “inactive”; in the assay with TIMP1, TIMP1 (gene 7076) it was “inactive”; in [5] it was “inactive”. Besides, the outcome in assay [6], in assay [7], in [10], in assay [11], in assay [18] and in assay [12] was inactive. Besides, the compound was called inactive in assay [13], in assay [14], in assay [15], in assay [16], in assay [19] and in assay [17]. For the same compound, the AC50 is 780 nM (active) and 3.95 µM (active) in assay [8]; 72.6 µM (active) in [15]; 86.7 µM (active) in assay [16].
Regarding `CCOCN(C(=O)CCl)c1c(C)cccc1CC`, the half-maximal activity concentration (AC50) in [1] is 81.3 µM (active); in assay [2], 83.8 µM (active); in assay [6] it was 9.92 µM (active); in [11], 76 µM (active). Moreover, the outcome in assay [3] was “inactive”; in assay [4], “inactive”; with TIMP1, TIMP1 (gene 7076), “inactive”; in assay [5], “inactive”; in assay [7], “inactive”; in assay [8], “inactive”. In addition, the call in [10], in assay [18], in [12], in assay [14], in [15] and in assay [16] was inactive. The outcome in [17] was inactive.
